# Values joined by “and” are separate entries in the source; they are usually repeats but may differ in a detail not shown here. Equal values may be shown once. Where a name gives a salt, the structure may show the parent alone.
# Columns and labels:
# Assay in all cases: Euclidean distance of Cell Painting phenotypic profile (signed KS, 77 features) to DMSO centroid (dimensionless distance); 5 or 10 uM (library dependent); higher = stronger phenotypic change vs DMSO (phenoactivity)
# Conditions in all cases: 48 h
# [1] = test system: 786-O
# In short: (§1)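 Phenoactivity is defined as the Euclidean distance from a compound profile to the median vehicle profile. Each profile comprised 77 Harmony features, scored as signed Kolmogorov-Smirnov statistics versus same-plate vehicle wells, then plate-position corrected, correlation-weighted and replicate-averaged at the top dose. Five cancer lines and one healthy fibroblast line were exposed to library compounds for 48 h at 10 or 5 uM (0.1% DMSO final).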
# [2] = test system: A549
# In short: as §1
# [3] = test system: DU145
# In short: as §1
# [4] = test system: FB
# In short: as §1
# [5] = test system: HEPG2
# In short: as §1
# [6] = test system: OVCAR4
# In short: as §1
Compound,Euclidean distance [1],Euclidean distance [2],Euclidean distance [3],Euclidean distance [4],Euclidean distance [5],Euclidean distance [6]
CNCCC(Oc1ccc(C(F)(F)F)cc1)c1ccccc1 (stereo not drawn) [Fluoxetine HCl],0.84,1.16,1.21,1.78,1.35,1.71
CCCCCCCCCC(=O)OC1(c2ccc(Cl)cc2)CCN(CCCC(=O)c2ccc(F)cc2)CC1 [Haloperidol Decanoate],0.828,1.13,1.01,0.816,0.961,1.26
N#Cc1cc(CN2CCC(Nc3ncnc4sc(Cl)cc34)CC2)ccc1F,0.974,1.39,1.03,1.19,1.15,1.37
O=C1C(=O)N(Cc2ccc(Cl)c(Cl)c2)c2ccccc21 [Apoptosis Activator 2],1.05,1.36,1.29,1.07,0.54,1.11
Cc1cc(/C=C/c2ccc3cc(N(C)C)ccc3[n+]2C)c(C)n1-c1ccccc1 [pyrvinium],5.7,4.29,5.05,6.77,3.9,5.35
Nc1ccn([C@H]2CC[C@@H](CO)O2)c(=O)n1 [Zalcitabine],1.06,0.768,1.6,0.942,2.07,1.13
CCCCc1nc(Cl)c(CO)n1Cc1ccc(-c2ccccc2-c2nnn[nH]2)cc1 [Losartan Potassium (DuP 753)],0.807,0.621,0.847,0.722,0.759,0.893
O=C(O)c1ccc(-n2nc(-c3ccccc3O)nc2-c2ccccc2O)cc1 [Deferasirox],2.29,2.01,1.82,2.5,1.64,1.99
CC1C(=O)OC2C(O)C34C5CC(C(C)(C)C)C36C(OC(=O)C6O)OC4(C(=O)O5)C12O (stereo not drawn) [Ginkgolide B],0.999,1.63,0.921,1.25,2.11,1.3
Clc1ccc(CCC(Cn2ccnc2)Sc2c(Cl)cccc2Cl)cc1 (stereo not drawn) [Butoconazole],1.21,0.956,1.06,1.04,1.4,1.31
CCn1c(-c2nonc2N)nc2c(C#CC(C)(C)O)ncc(OC[C@H]3CCCNC3)c21,3.05,2.49,1.16,2,1.95,2.14
Cc1nc2n(c(=O)c1CCN1CCC(c3noc4cc(F)ccc34)CC1)CCCC2 [Risperidone],1.21,0.71,0.723,1.08,0.51,0.674
CN(c1ncccc1CNc1nc(Nc2ccc3c(c2)CC(=O)N3)ncc1C(F)(F)F)S(C)(=O)=O,1.25 and 2.75,3.05 and 1.62,2.34 and 1.3,3.61 and 1.66,2.58 and 1.31,3.25 and 1.45
CCc1nc(-c2cccc(C)c2)c(-c2ccnc(NC(=O)c3ccccc3)c2)s1,1.58,0.983,1.46,1.37,1.19,1.34
CN1CCN(c2ccc3nc(-c4c(N)c5c(F)cccc5[nH]c4=O)[nH]c3c2)CC1 [Dovitinib (TKI-258) Dilactic Acid],2.81,3.4,2.01,4.28,0.932,1.96
CCOC(=O)[C@H](CCc1ccccc1)N[C@@H](C)C(=O)N(CC(=O)O)C1Cc2ccccc2C1 [Delapril Hydrochloride],1,1.15,0.898,1,0.353,1.06
CCN(CC)CCOc1ccc2c(c1)C(=O)c1cc(OCCN(CC)CC)ccc1-2 [Tilorone dihydrochloride],2.8,3.87,2.37,5.04,4.45,3.1
CCCCC(=O)O[C@H]1CC[C@H]2[C@@H]3CCc4cc(O)ccc4[C@H]3CC[C@]12C [Estradiol valerate],1.37,0.77,1.17,0.885,0.621,1.21
CC(C)(C)NCC(O)c1cc(O)cc(O)c1 (stereo not drawn) [Terbutaline Sulfate],1.21,0.707,0.835,1.27,0.547,0.825
C[C@H]1CN(C[C@H](Cc2ccccc2)C(=O)NCC(=O)O)CC[C@@]1(C)c1cccc(O)c1 [Alvimopan dihydrate],0.875,0.429,1.89,0.594,0.342,0.96
CC1(C)CC(=O)c2c(C(F)(F)F)nn(-c3ccc(C(N)=O)c(N[C@H]4CC[C@H](O)CC4)c3)c2C1,3.06,2.99,3.09,3.59,3.83,2.73
O=C(Cn1cnnn1)N[C@@H]1C(=O)N2C(C(=O)O)=C(CSc3nncs3)CS[C@H]12 [Ceftezole],1.01,0.658,0.963,1.09,0.476,0.782
CC[C@H](c1ccc(O)cc1)[C@@H](CC)c1ccc(O)cc1 [Hexestrol],1.62,1.07,0.97,0.95,0.662,1.06

# From the supplement of paper PMC10127200
